Data published in PubChem BioAssay (Tox21).
Values joined by “and” are separate entries in the source; they are usually repeats but may differ in a detail not shown here. Identical values can stand only once. Inconclusive results are not listed. A structure can be active in one record and inactive in another. Active and inactive are the calls of the source. Unless noted, calls come from the whole dose curve; as a rule, active = well fitted curve in the direction sought with a large enough effect in the repeat runs; inconclusive = weak or mixed curves; inactive = no such curve, though single readings can be large; an effect the other way counts as inactive or inconclusive.

Key:
[1] = qHTS assay to identify small molecule agonists of the hypoxia (HIF-1) signaling pathway - cell viability counter screen (AID 1224844; calls by dose curve; note: nearly all actives have a fitted effect of over 50% in size)
Method in brief: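 Multiplexed with the HRE beta-lactamase assay, this viability read used CellTiter-Glo luminescence (30 min, RT) on HRE-bla ME-180 cells treated 17 hrs with compounds in 0.5% dialyzed FBS medium.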

[2] = qHTS assay to identify small molecule agonists of H2AX (AID 1224845; active = well fitted activation curve with a large enough effect in the signal ratio in the repeat runs, not every such curve was filed as active; the % refers to the signal ratio)
Method in brief: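 Wild-type CHO-K1 cells, plated overnight, exposed 3hr at 37C to 15 concentrations (0.76% DMSO final). Lysed, then HTRF anti-pH2AX (S139) cryptate and anti-H2AX-d2 antibodies, 24 hr room temperature; 665/620 nm emission read.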

[3] = qHTS assay to identify small molecule agonists of the hypoxia (HIF-1) signaling pathway (AID 1224846; active = well fitted activation curve with a large enough effect in the signal ratio in the repeat runs, not every such curve was filed as active; the % refers to the signal ratio)
Method in brief: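 Hypoxia-pathway activation was scored as increased beta-lactamase from an HRE-controlled reporter in ME-180 cells; plated at 2,000 cells per well with 0.5% dialyzed FBS, they were exposed 17 hrs to compounds and then given CCF4-AM.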

[4] = qHTS assay to identify small molecule agonists of H2AX - cell viability counter screen (AID 1224847; calls by dose curve; note: top concentration of the series differs between compounds; nearly all actives have a fitted effect of over 30% in size)
Method in brief: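 CHO-K1 wt, 1000 cells/well, o/n 37C; cpds 15 conc, 3 h 37C, 0.76% DMSO; CellTiter-Glo, 30 min RT, luminescence.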

[5] = qHTS RealTime-Glo MT Cell Viability Assay in HepG2 cells - 24 hour (AID 1224867); note: nearly all actives have a fitted effect of over 50% in size
Method in brief: (§1)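 qHTS, HepG2, 600 cells/well, RealTime-Glo (NanoLuc + prosubstrate) added with cells; 5 h preincubation; DMSO compound addition; 37 C; luminescence at 0/8/16/24/32/40 h.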

[6] = qHTS RealTime-Glo MT Cell Viability Assay in HEK293 cells - 32 hour (AID 1224868); note: top concentration of the series differs between compounds; nearly all actives have a fitted effect of over 50% in size
Method in brief: (§2)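 Assay medium contained NanoLuc luciferase plus cell-permeant prosubstrate, added with HEK293 cells at 600 cells/well. After 5 h at 37 C/5% CO2 compounds were added; plates stayed at 37 C for 40 h with serial luminescence reads.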

[7] = A CellTox Green Cytotoxicity Assay to monitor cytotoxicity in HEK293 cells - 0 hour (AID 1224869); note: nearly all actives have a fitted effect of over 50% in size
Method in brief: (§3)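 Seeding of HEK293 cells together with cytotoxicity dye preceded a 5 h incubation at 37 C/5% CO2. Test compounds in DMSO were then added and fluorescence monitored across 40 h.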

[8] = qHTS RealTime-Glo MT Cell Viability Assay in HepG2 cells - 40 hour (AID 1224870); note: nearly all actives have a fitted effect of over 50% in size
Method in brief: (§4)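 HepG2 cells (600/well) mixed with RealTime-Glo MT reagent, settled 5 h at 37 C/5% CO2 before compound addition. Nonlytic NanoLuc luminescence from viable-cell prosubstrate reduction read repeatedly during 40 h treatment at 37 C.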

[9] = A CellTox Green Cytotoxicity Assay to monitor cytotoxicity in HEK293 cells - 40 hour (AID 1224871); note: nearly all actives have a fitted effect of over 45% in size
Method in brief: as §3

[10] = qHTS RealTime-Glo MT Cell Viability Assay in HEK293 cells - 16 hour (AID 1224872)
Method in brief: as §2

[11] = qHTS RealTime-Glo MT Cell Viability Assay in HepG2 cells - 8 hour (AID 1224873); note: nearly all actives have a fitted effect of over 55% in size
Method in brief: as §4

[12] = qHTS RealTime-Glo MT Cell Viability Assay in HEK293 cells - 40 hour (AID 1224874); conditions: RealTime-Glo luminescence; max response: hits give low values; note: nearly all actives have a fitted effect of over 50% in size; note: potency is the fitted concentration of half-maximal effect
Method in brief: (§5)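 Tox21 screen in HEK293 using RealTime-Glo MT chemistry, with cells and reagent co-dispensed. Luminescence proportional to viable cell number was captured at intervals during 40 h compound exposure at 37 C.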

[13] = A CellTox Green Cytotoxicity Assay to monitor cytotoxicity in HEK293 cells - 24 hour (AID 1224875); note: nearly all actives have a fitted effect of over 45% in size
Method in brief: as §3

[14] = A CellTox Green Cytotoxicity Assay to monitor cytotoxicity in HepG2 cells - 16 hour (AID 1224876); note: nearly all actives have a fitted effect of over 45% in size
Method in brief: (§6)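 Nonlytic assay: viable cells exclude the dye, so fluorescence scales with cell death. HepG2 at 600 cells/well, compounds added after 5 h, signal read across 40 h.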

[15] = qHTS RealTime-Glo MT Cell Viability Assay in HepG2 cells - 32 hour (AID 1224877); note: nearly all actives have a fitted effect of over 55% in size
Method in brief: as §1

[16] = A CellTox Green Cytotoxicity Assay to monitor cytotoxicity in HepG2 cells - 24 hour (AID 1224878); note: nearly all actives have a fitted effect of over 45% in size
Method in brief: as §6

[17] = A CellTox Green Cytotoxicity Assay to monitor cytotoxicity in HepG2 cells - 40 hour (AID 1224879); note: nearly all actives have a fitted effect of over 40% in size
Method in brief: as §6

[18] = qHTS RealTime-Glo MT Cell Viability Assay in HEK293 cells - 0 hour (AID 1224880)
Method in brief: as §5

[19] = qHTS assay to identify small molecule antagonists of the estrogen related receptor (ERR) signaling pathway from Tox21 library (AID 1224848); note: nearly all actives have a fitted effect of over 50% in size
Method in brief: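 ERR reporter cell line (from NTP) seeded 2,000 cells/well, rested 6 h at 37 C/5% CO2, then pin-dosed with compounds in DMSO. After 18 h at 37 C, ONE-Glo added; luminescence read after 30 min at room temperature.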

[20] = qHTS assay to identify small molecule agonists of the estrogen related receptor (ERR) signaling pathway from Tox21 library (AID 1224849; calls by dose curve; note: nearly all actives have a fitted effect of over 15% in size); conditions: ERR reporter cell line, ONE-Glo luciferase, 18 h
Method in brief: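 Six hours post-seeding at 37 C/5% CO2, ERR cells receive DMSO-solubilised compounds; after 18 h at 37 C, ONE-Glo reagent is applied and luminescence recorded.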
% is set by controls: 0 for no effect and ±100 for the full control effect.

CCOP(=O)(SC(C)CC)N1CCSC1=O (stereo unspecified)
inactive: Potency [1] | Potency [2] | outcome [3] | Potency [4] | Potency [5] | Potency [6] | Potency [7] | Potency [8] | Potency [9] | Potency [10] | Potency [11] | max response [12] 15% | Potency [13] | Potency [14] | Potency [15] | Potency [16] | Potency [17] | outcome [18]

CCCCOC(=O)CCC(=O)OCCCC
inactive: Potency [1] | Potency [2] | outcome [3] | Potency [4] | Potency [19] | activity change, positive = activation ([20]; at 92.4 µM (top of the series)) 0.0296% | Potency [5] | Potency [6] | Potency [7] | Potency [8] | Potency [9] | Potency [10] | Potency [11] | max response [12] 3.34% | Potency [13] | Potency [14] | Potency [15] | outcome [18]

CCCSP(=S)(OCC)Oc1ccc(SC)cc1 (stereo unspecified)
inactive: Potency [1] | Potency [2] | outcome [3] | Potency [4] | Potency [19] | activity change, positive = activation ([20]; at 92.4 µM (top of the series)) 2.16% | Potency [5] | Potency [7] | Potency [8] | Potency [9] | Potency [10] | Potency [11] | max response [12] 3.34% | Potency [13] | Potency [14] | Potency [15] | Potency [16] | Potency [17] | outcome [18]

COc1cc(C[C@@H](C)N)c(OC)cc1Br
inactive: Potency [1] | Potency [2] | outcome [3] | Potency [4] | Potency [19] | activity change, positive = activation ([20]; at 92.4 µM (top of the series)) -15.6% | Potency [5] | Potency [6] | Potency [7] | Potency [8] | Potency [9] | Potency [10] | Potency [11] | max response [12] -17.7% | Potency [13] | Potency [14] | Potency [15] | Potency [16] | outcome [18]

N#CC(C#N)=C(C#N)C#N
inactive: Potency [1] | Potency [2] | outcome [3] | Potency [4] | Potency [19] | activity change, positive = activation ([20]; at 92.4 µM (top of the series)) -1.38% | Potency [5] | Potency [6] | Potency [7] | Potency [8] | Potency [9] | Potency [10] | Potency [11] | max response [12] 20.6% | Potency [13] | Potency [14] | Potency [15] | Potency [16] | Potency [17] | outcome [18]

c1ccc2c(c1)sc1ccccc12
inactive: Potency [1] | Potency [2] | outcome [3] | Potency [4] | Potency [19] | activity change, positive = activation ([20]; at 42.5 µM (top of the series)) 0.495% | activity change, positive = activation ([20]; at 92.4 µM (top of the series)) -4.7% | Potency [5] | Potency [6] | Potency [7] | Potency [8] | Potency [10] | Potency [11] | max response [12] 0.709% and -2.64% | Potency [13] | Potency [14] | Potency [15] | Potency [16] | Potency [17] | outcome [18]

CN1CC[C@]23c4c5ccc(O)c4O[C@H]2[C@@H](O)C=C[C@H]3[C@H]1C5
inactive: Potency [1] | Potency [2] | outcome [3] | Potency [4] | Potency [19] | activity change, positive = activation ([20]; at 92.4 µM (top of the series)) 1.06% | Potency [5] | Potency [6] | Potency [7] | Potency [8] | Potency [9] | Potency [10] | Potency [11] | max response [12] 1.75% | Potency [13] | Potency [14] | Potency [15] | Potency [16] | Potency [17] | outcome [18]

O=C(O)COc1cc(Cl)c(Cl)cc1Cl
active: Potency [12] 15.5 µM
inactive: Potency [1] | Potency [2] | outcome [3] | Potency [4] | Potency [19] | activity change, positive = activation ([20]; at 92.4 µM (top of the series)) -7.72% and -14.1% | Potency [5] | Potency [7] | Potency [8] | Potency [9] | Potency [10] | Potency [11] | max response [12] 6.38% | Potency [13] | Potency [14] | Potency [15] | Potency [16] | outcome [18]

CC(C)CCCCCCCOC(=O)c1ccccc1C(=O)OCCCCCCCC(C)C
inactive: Potency [1] | Potency [2] | outcome [3] | Potency [4] | Potency [19] | activity change, positive = activation ([20]; at 92.4 µM (top of the series)) 0.464% | Potency [5] | Potency [6] | Potency [7] | Potency [8] | Potency [9] | Potency [10] | Potency [11] | max response [12] 11.2% | Potency [13] | Potency [14] | Potency [15] | Potency [16] | Potency [17] | outcome [18]

CC1(C)CC(=O)CC(C)(C)N1[O]
inactive: Potency [1] | Potency [2] | outcome [3] | Potency [4] | Potency [19] | activity change, positive = activation ([20]; at 92.4 µM (top of the series)) -0.242% | Potency [5] | Potency [7] | Potency [8] | Potency [9] | Potency [10] | Potency [11] | max response [12] 2.69% | Potency [13] | Potency [14] | Potency [15] | Potency [16] | Potency [17] | outcome [18]

C[N+](C)(C)CC1CO1 (stereo unspecified)
inactive: Potency [1] | Potency [2] | outcome [3] | Potency [4] | Potency [5] | Potency [6] | Potency [7] | Potency [8] | Potency [9] | Potency [10] | Potency [11] | max response [12] 5.73% | Potency [13] | Potency [14] | Potency [15] | Potency [16] | Potency [17] | outcome [18]

CCCBr
inactive: Potency [1] | Potency [2] | outcome [3] | Potency [4] | Potency [5] | Potency [6] | Potency [7] | Potency [8] | Potency [9] | Potency [10] | Potency [11] | max response [12] -3.27% | Potency [13] | Potency [14] | Potency [15] | Potency [16] | Potency [17] | outcome [18]

COC(=O)C1(O)c2ccccc2-c2ccccc21
inactive: Potency [1] | Potency [2] | outcome [3] | Potency [4] | Potency [5] | Potency [7] | Potency [8] | Potency [9] | Potency [10] | Potency [11] | max response [12] -22.2% | Potency [14] | Potency [15] | Potency [16] | Potency [17] | outcome [18]

COC(=O)Cc1ccccc1
inactive: Potency [1] | Potency [2] | outcome [3] | Potency [4] | Potency [5] | Potency [6] | Potency [7] | Potency [8] | Potency [9] | Potency [10] | Potency [11] | max response [12] 7.1% | Potency [13] | Potency [14] | Potency [15] | Potency [16] | outcome [18]
